By AC50 is commonly meant the midpoint of the concentration-response curve, whichever way the signal moves.

The structures appear in SMILES notation. Active and inactive are the calls of the source. How the source made its calls: active means hit-call score of the fitted dose curve at least 0.9, where 1 is the maximum; inactive means score below 0.9.

The record followed here is PubChem BioAssay (EPA / NIEHS).

The nature of this assay: BSK_3C_Vis: BioMAP Diversity Plus: 3C Assay for Morphology Visualization (AID 2283025).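 Further: fitted both ways so gain or loss versus DMSO counts.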 The conditions noted are these: primary human endothelial cells (HUVEC). The method, then:
BSK_3C is a cell-based, multiplexed-readout assay that uses umbilical vein endothelium, a human vascular primary cell, with measurements taken at 24 hours after chemical dosing in a 96-well plate.BSK_3C_Vis is an assay component measured in the BSK_3C assay. It measures NA related to cell morphology using light microscopy technology.Data from the assay component BSK_3C_Vis was analyzed into 1 assay endpoint. This assay endpoint, BSK_3C_Vis, was analyzed with bidirectional fitting relative to DMSO as the negative control and baseline of activity. Using a type of morphology reporter, gain or loss-of-signal activity can be used to understand changes in the background control. Furthermore, this assay endpoint can be referred to as a secondary readout, because this assay has produced multiple assay endpoints where this one serves a background control function. To generalize the intended target to other relatable targets, this assay endpoint is annotated to the cell morphology intended target family, where the subfamily is cell conformation.
The levels of cell surface (or secreted, indicated by the prefix "s") biomarker endpoints were measured by ELISA. Overt cytotoxicity to cells in confluent adherent cultures (all systems other than the BT system) was assessed by measuring total protein levels using sulforhodamine B (SRB) staining in parallel cultures at the time of biomarker measurements, indicated as SRB endpoints. For proliferation assays for adherent cell types, individual cell types are cultured at sub-confluence and relative cell numbers quantified by SRB staining at time points optimized for each system (48 h: 3C and CASM3C systems; 72 h: BT and HDF3CGF systems; 96 h: SAg system). SRB was performed by staining cells with 0.1% SRB after fixation with 10% TCA and reading wells at 560 nm.Viability and proliferation of PBMC (T cells) was quantified by Alamar Blue reduction for the SAg and BT systems. For PBMC viability (referred to as PBMC Cytotoxicity within the assay endpoint names), cells were plated (75,000/well in a 96-well plate) and then chemical samples added for 1 h before addition of activators, SEB and TSST-1 (20 ng/mL final concentration each). Cells were incubated for 90 h. Then, Alamar Blue (20 uL/well) (Invitrogen, Cat DAL1100) was added for 6 h, and the plates were read with a fluorescence microplate reader at 546/580 nm (excitation/emission). For PBMC proliferation, cells were plated and activated as above but incubated for only 16 h prior to addition of Alamar Blue. Plates were read after 6 h.
On to `CCCCC(CC)COC(=O)c1c(Br)c(Br)c(Br)c(Br)c1C(=O)OCC(CC)CCCC` (stereo not given), for which the outcome was inactive.

With `CCCCN(CCCC)SN(C)C(=O)Oc1cccc2c1OC(C)(C)C2`, the AC50 is 37.5 µM (active).

In the case of `CCOP(=S)(OCC)SCSc1ccc(Cl)cc1`, the result was inactive.

Turning to `Nc1cc2c3c(c1)C(c1ccccc1)=N[C@@H](NC(=O)c1cccnc1)C(=O)N3CC2`, the result was inactive.

On to `O=[N+]([O-])c1ccc(Cl)c(Cl)c1`, for which the result was inactive.

For `O=C(O)C1C(C(=O)O)C2(Cl)C(Cl)=C(Cl)C1(Cl)C2(Cl)Cl` (stereo not given), the result was inactive.

Take `ClC(Cl)=C(c1ccc(Cl)cc1)c1ccccc1Cl`: the AC50 was 14.4 µM (active).

With `CCCCC(CC)COP(=O)(Oc1ccccc1)Oc1ccccc1` (stereo not given), the AC50 is 10.1 µM (active).

For `c1nc[nH]n1`, the outcome was inactive.

For `O=c1ssc(Cl)c1Cl`, the AC50 was 4.24 µM (active).

Take `CCOP(=S)(OCC)SCS(=O)(=O)CC`: the result was inactive.

Take `CC(C)(C)c1ccc(O)cc1`: the result was inactive.

Consider `CCOP(=S)(NC(C)C)Oc1ccccc1C(=O)OC(C)C` (stereo not given), for which the outcome was inactive.

Take `c1ccc2c(c1)Nc1ccccc1S2`: the outcome was inactive.

On to `Cc1ccc([N+](=O)[O-])cc1C`, for which the result was inactive.

With `CCOS(=O)(=O)OCC`, the outcome was inactive.

Consider `Nc1ccc(Cl)cc1`, for which the outcome was inactive.

For `c1cc2c3c(cccc3c1)CC2`, the result was inactive.

Consider `CCN(CC)c1ccccc1`, for which the result was inactive.

Turning to `ClC(Cl)c1ccccc1`, the outcome was inactive.

With `O=C(O)C(Cl)Cl`, the outcome was inactive.

For the compound `OCC1CO1` (stereo not given), the result was inactive.

As for `CCC(C)(C)c1ccc(O)cc1`, the outcome was inactive.

Regarding `CC(Cc1ccc(OCC(=O)O)cc1)NCC(O)c1csc(C(F)(F)F)n1` (stereo not given), the outcome was inactive.

Consider `CCOC(=O)c1ccccc1C(=O)OCC`, for which the outcome was inactive.

As for `CCCN(CCC)c1c([N+](=O)[O-])cc(C(C)C)cc1[N+](=O)[O-]`, the outcome was inactive.

Take `Cc1c([N+](=O)[O-])cc2c(c1[N+](=O)[O-])C(C)(C)CC2(C)C`: the AC50 was 37.5 µM (active).

For `Cc1ccc(O)cc1C`, the result was inactive.

With `COCCOCCO`, the result was inactive.

`O=[N+]([O-])c1ccccc1`: the outcome was inactive.

On to `CCCCCCCc1ccc(O)cc1`, for which the AC50 was 22.3 µM (active).

With `CCCCN(CCCC)N=O`, the outcome was inactive.

With `O=P1(N(CCCl)CCCl)NCCCO1` (stereo not given), the outcome was inactive.

With `CCCCc1ccccc1`, the result was inactive.

Consider `O=S1(=O)OCC2C(CO1)C1(Cl)C(Cl)=C(Cl)C2(Cl)C1(Cl)Cl` (stereo not given), for which the result was inactive.

Take `CCNc1nc(Cl)nc(NC(C)(C)C)n1`: the outcome was inactive.

Turning to `CCOc1ccc(C(C)(C)COCc2cccc(Oc3ccccc3)c2)cc1`, the result was inactive.

For the compound `CN(C)C(=O)Cl`, the outcome was inactive.

For `Cc1ccc(N)cc1N`, the result was inactive.

As for `CC(C)(C)OOC(C)(C)C`, the result was inactive.
